# Compound activity as filed in PubChem.
# CYP2C9 activ – human CYP2C9 activators, primary screen, biochemical, luminescence; Cytochrome P450 2C9 (Homo sapiens), P11712; recombinant CYP2C9, luciferin-H conversion; stronger effect = higher value; factor 1 = untreated enzyme, 0 = blocked; activation factor at 5 µM; actives 1.4% (n = 96,000);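 active = activation factor of 2 or more for CYP2C9 at a 5 µM dose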;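 also: 0 = sulfaphenazole-blocked wells and 1 = vehicle-only wells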
# PLAP activator – PLAP enzyme activators, biochemical, luminescence, HTS | purified PLAP enzyme, luminescent substrate read-out; stronger effect = higher value | Alkaline phosphatase, placental type (Homo sapiens), P05187 | AID 696, 2007 | activation fold at 20 µM | actives 1.2% (n = 96,000); in the data active = activation fold above about 2
# CYP2C9 inhib – blockers of cytochrome P450 2C9 activity – biochemical, luminescence, ADME assay, primary screen | P11712 | CYP2C9 Supersomes, luciferin-H conversion | inhibition, % at 5 µM | actives 20% (n = 96,000) | AID 777, 2007;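 active = blocking of liver enzyme CYP2C9 beyond about 50% at 5 µM, limit read from the data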
# CYP2C19 activ – human CYP2C19 activators, primary screen, biochemical, luminescence; Cytochrome P450 2C19 (Homo sapiens), P33261; recombinant CYP2C19, luciferin-H EGE luminescence; stronger effect = higher value; 0 = fully inhibited enzyme, 1 = untreated enzyme; activation factor at 5 µM; 96,000 tested, under 10 active; AID 1025, 2008;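 active = activation factor of at least 2 at 5 µM in the primary screen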;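 also: 0 = wells with 2.5 mM tranylcypromine and 1 = vehicle-only wells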
# Target sequence (P33261 whole entry, looked up): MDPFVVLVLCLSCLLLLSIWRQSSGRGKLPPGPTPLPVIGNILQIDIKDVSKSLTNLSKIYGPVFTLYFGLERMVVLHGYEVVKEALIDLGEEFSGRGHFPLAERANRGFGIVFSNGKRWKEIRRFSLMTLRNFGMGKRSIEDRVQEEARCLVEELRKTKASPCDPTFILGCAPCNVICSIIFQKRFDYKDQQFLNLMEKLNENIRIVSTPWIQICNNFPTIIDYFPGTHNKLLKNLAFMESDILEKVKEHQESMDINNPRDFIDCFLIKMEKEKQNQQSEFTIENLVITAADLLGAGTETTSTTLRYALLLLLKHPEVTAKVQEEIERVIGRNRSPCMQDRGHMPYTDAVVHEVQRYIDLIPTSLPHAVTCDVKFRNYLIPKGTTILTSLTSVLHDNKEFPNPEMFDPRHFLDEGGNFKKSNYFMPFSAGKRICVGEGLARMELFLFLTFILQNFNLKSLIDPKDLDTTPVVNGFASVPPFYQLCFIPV
# CYP2C19 inhib – blockers of cytochrome P450 2C19 activity – biochemical, luminescence, ADME assay, primary screen. actives 21% (n = 96,000). AID 778, 2007. inhibition, % at 5 µM. P33261. CYP2C19 Supersomes, luciferin-H EGE luminescence, 30 min;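 active = CYP2C19 inhibition above a set limit at 5 µM in the primary screen, cut at about 50% in these data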;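 also: plate controls were negative control wells for no effect and 2.5 mM tranylcypromine positive control for full effect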
# Starred values were filed as active, the others as inactive. Compounds with a hit are over-represented: about 31% of the library has one in this group of screens.
SMILES,CYP2C9 activ,PLAP activator,CYP2C9 inhib,CYP2C19 activ,CYP2C19 inhib
Cc1ccc(OCC(O)Cn2c3ccccc3c3ccccc32)cc1 (centres undefined),0.4,0.9,60*,0.4,63*
COc1cc(C)c(Cl)cc1S(=O)(=O)N(C)C,1.7,1.4,-68,0.8,22
COCCNc1ncnc2c1cnn2Cc1ccc(Cl)cc1,1.2,1.1,-15,0.2,82*
Cn1c(C(O)c2ccccc2)nc(Cl)c1Cl (centres undefined),0.9,0.8,12,0.3,70*
c1ccc(CSc2n[nH]c(-c3ccco3)n2)cc1,0.8,0.9,17,0.4,61*
Cc1c(NC(=O)CSc2ccc3c(c2)OCCO3)c(=O)n(-c2ccccc2)n1C,1,1,0,1.1,-7
Cc1ccccc1CSCCNC(=O)CCSc1ccccc1,0.2,0.9,76*,0.6,37
CCC(=O)Nc1ccc(C(=O)Nc2cccnc2)cc1,1,0.9,2,1.1,-10
C=CCC(C#Cc1ccc(C)cc1)N(CC)CC (centres undefined),1,1.7,3,0.9,13
CCc1c(C)nc2ncnn2c1NCCc1ccc(OC)cc1,0.1,0.8,85*,0.4,63*
Cn1c2ccc(CC(=O)O)cc2c2cc(CC(=O)O)ccc21,1.1,1.3,-6,1.1,-10
CC(C)(C)C(=O)/C=C(N)/C=C/c1ccccc1,0.8,1,16,0.7,28
CCC(C)(NC(=O)CNC(C)=O)C(=O)NC1CCCCC1 (centres undefined),1.2,0.8,-18,1,-1
Cn1c(CCCNC(=O)c2ccccc2)nc2ccccc21,2.4*,1.1,-138,0.7,32
Fc1ccccc1Cn1nnc2c(-n3ccnc3)ncnc21,0.1,0.9,91*,0,99*
O=c1cc(N2CCN(Cc3ccccc3)CC2)[nH]c(=O)n1-c1ccc(Br)cc1,1.2,1.7,-16,1.2,-20
COc1ccc(C2N=C(Nc3ccc(C)cc3)Nc3nc(C)cc(=O)n32)cc1 (centres undefined),0.9,1.3,10,0.9,6
CNC(=O)CN(c1ccc(C(C)C)cc1)S(C)(=O)=O,1.1,0.9,-10,0.4,61*
COc1ccccc1-c1cc(C(=O)NCc2cccs2)no1,2.3*,0.9,-126,1,5
O=C(NCCCc1ccccc1)c1cccs1,0.5,0.8,47,0.5,49
O=[N+]([O-])c1cc(C(F)(F)F)ccc1NCCNC(=S)Nc1ccc(Cl)cc1,0.3,0.7,68*,0.6,35
Cc1cc(NC(=O)c2ccc(N(C)S(=O)(=O)c3ccccc3)cc2)no1,0.6,1,37,0.7,27
CCn1c(NCc2cc(OC)ccc2OC)nc2ccccc21,0.4,0.9,58*,0.2,78*
Clc1cccc(-c2cc3nc4c(c(NCc5ccco5)n3n2)CCCC4)c1,0.6,1,41,0.9,14
N#Cc1cc2c(nc1SCC(=O)Nc1sc3c(c1C#N)CCC3)CCCCC2,0.8,1,16,1,0
SMILES,CYP2C9 activ,PLAP activator,CYP2C9 inhib,CYP2C19 activ,CYP2C19 inhib
O=C1CC(c2ccncc2)c2cc3c(cc2N1)OCO3 (centres undefined),0.3,0.9,68*,0.5,48
CC(C)NC(=O)c1cc(C(=O)c2cc(Cl)ccc2O)coc1=N,0.7,1.1,34,0.3,69*
O=C(COC(=O)C1CC(=O)N(c2ccc3c(c2)OCCO3)C1)Nc1ccc2c(c1)CCC2 (centres undefined),0.6,1.1,44,0.6,41
Clc1cccc(-c2ccc(/C=N/n3cnnc3)o2)c1,0.8,1,25,0.5,51*
CCC(=O)N(CCC(c1ccco1)c1ccccc1OC)Cc1cccs1 (centres undefined),0,1.7,96*,0,96*
Cc1ccc(C(=O)NCc2ccco2)cc1S(=O)(=O)N1CCCCC1,0.6,0.9,41,0.8,24
COc1cccc(C(=O)OCn2nnc3ccccc3c2=O)c1,0.9,0.9,12,0.2,81*
CNC(=O)CC1C(=O)N(C)C(=S)N1NC(=O)c1ccc(Cl)cc1 (centres undefined),1,1.1,-2,1,3
CCOc1ccc(OCc2ccc(C(=O)OCc3ccccn3)o2)cc1,0.4,1.6,55*,0.5,50*
Cc1cc(N2CCN(c3cccc(C(F)(F)F)c3)CC2)n2nc(C)nc2n1,1.1,1.2,-11,1,-5
COc1ccccc1NC(=S)NNC(=O)c1nn(C)cc1Cl,0.9,1.9,7,0.4,57*
Cc1cc(C)cc(N2C(=O)CC(N(C(=O)c3ccco3)c3cc(C)cc(C)c3)C2=O)c1 (centres undefined),0.4,1.2,62*,0.6,44
COCCNC(=O)C1CCCN(c2nn3c(=O)cc(C)nc3s2)C1 (centres undefined),0.9,1,13,0.9,6
O=C(NC(Nc1ncc(S(=O)(=O)c2ccc([N+](=O)[O-])cc2)s1)(C(F)(F)F)C(F)(F)F)c1ccc(Cl)cc1,0.1,1.6,88*,0.9,12
COc1ccc(OCC(=O)Nc2cccc3cccnc23)cc1,1.4,1.9,-40,0,97*
Cc1cc(NC(=O)CSc2nc(-c3cccnc3)ccc2C#N)no1,0.5,0.8,48,0.7,33
COc1ccc(CCNC(=O)C2CC(c3ccccc3[N+](=O)[O-])=NO2)cc1 (centres undefined),0.6,0.9,40,0.8,21
COc1cccc(C2CC(c3ccccc3Cl)n3nnnc3N2)c1 (centres undefined),0.1,1.1,89*,0,100*
CCOc1ccc(N2CC(=O)N/C2=N\c2nc(C)cc(C)n2)cc1,1,1.9,-4,1.1,-7
CCOC(=O)c1cccc(NC(=O)C2CCCN2S(=O)(=O)c2cccc3cccnc23)c1 (centres undefined),0.1,0.9,91*,0.7,34
O=C(O)CCCCCNS(=O)(=O)c1cccc2nsnc12,1.7,1,-68,1.1,-5
CN(C)S(=O)(=O)c1ccc(NC(=O)COC(=O)c2ccccn2)cc1,1.1,1.2,-8,1,-3
